Compound activity: PubChem, National Center for Advancing Translational Sciences (NCATS)
This is a sample that favours compounds with a hit; in the whole collection about 2.8% have one here.
IP6K1 inhibitor – blocks human inositol hexakisphosphate kinase 1; Q92551; IP6K1 kinase, ADP-Glo luminescence, 2 h; stronger effect = lower value; activity change, % (series mostly up to about 58 µM); 140,000 compounds, 0.81% hits; in the data active = activity change below about -25%; note: % is set by controls: 0 for no effect and ±100 for the full control effect
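ADP-Glo luminescence measures ADP made by human IP6K1 during a 2 h RT reaction with ATP/IP6 (mix at 1.3 mM/130 uM); top library doses 57.5 and 19.1 uM final.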
KDM5B inhibitor – blocks human KDM5B histone demethylase activity; Q9UGL1; KDM5B demethylase, FDH-coupled NADH fluorescence (FDH is formaldehyde dehydrogenase); Potency, µM (highest dose often 57.7 µM), usual class: inhibitors; 220,000 compounds, 2.6% hits; AID 1347165; active = well fitted inhibition curve with a large enough effect; inconclusive = small, poorly fitted or top-dose-only effect; inactive = no such curve, though single readings can be large or run the other way; note: potency is the fitted concentration of half-maximal effect; 0% is about no effect; nearly all actives have a fitted effect of over 70% in size
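Coupled FDH/NAD⁺ fluorescence readout. KDM5BΔAP 200 nM final; compound titration, 10 min RT preincubation; substrate mix 12.5 µM H3K4me3, 25 µM 2-OG, 50 µM Fe(II), 100 µM ascorbate, 0.25 mM NAD⁺, 0.25 U/mL FDH; ΔRFU over 30 min.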
An asterisk follows results filed as active; i = inactive; ? = inconclusive; / = no result given.

SMILES	IP6K1 inhibitor	KDM5B inhibitor
CC1(CCCCc2ccccc2)COc2ccc(C(=O)N3CCOCC3)cc2N1 (configuration not stated)	-9	?
CCn1cc(-c2nc3c([nH]2)CC(C)(C)CNC3=O)cn1	8	i
COCC(=O)N[C@@H]1CN(Cc2ccccc2)C[C@H]1CN(C)C	-10	i
COc1ccc(-c2nc3c([nH]2)CC(C)(C)CNC3=O)cc1OC	-9	32µM*
N#Cc1cccc(CN[C@H]2[C@H](O)[C@H](O)C[C@@H]2c2ccc(N3CCOCC3)nc2)c1	4	?
CCCc1noc(-c2cccn3c(CNC(=O)Cc4c[nH]c5ccccc45)nnc23)n1	33	20µM*
O=C(c1cccc(O)c1)N1CC(COc2ccccc2)C2(C1)CN(C(=O)c1cn[nH]c1)C2 (configuration not stated)	5	i
O=[S+]([O-])(NC1CCCN(c2ccnc3ccnn23)C1)c1cccs1 (configuration not stated)	13	/
COC1CCC12CCN(C(=O)CCCc1ccccc1)CC2 (configuration not stated)	-5	/
COc1ccc(-c2cccc(C(=O)N3CCN(C(=O)N(C)C)CC3)c2)nn1	-3	/
COCCOC1CCN(C(=O)Cc2c(C)noc2C)CC1	0	i
CC(=O)Nc1ccc(C2(C(=O)N3CCN(c4ccccn4)CC3)CCCCC2)cc1	-8	28µM*
COc1ccc(CNC(=O)C2CCN(c3nccc(Nc4ccccc4Cl)n3)CC2)cc1	-6	/
FC(F)(F)c1ccnc(N2CCC(OCc3cccnc3)CC2)n1	9	i
O[C@]1(c2ccccc2)CCN(Cc2ccncc2)C[C@H]1N1CCCC1	21	6.3µM*
O=C(c1cc(-c2cc(Cl)cc(Cl)c2)c2cccn2n1)N1CCOCC1	-5	/
O=C(NCC(F)F)C1CCN(c2nccc(Nc3ccccc3Cl)n2)CC1	7	/
CCc1noc(-c2cccn3c(CNC(=O)C4CC4)nnc23)n1	-2	25µM*
COc1ccccc1-c1nc2nccc(-c3ccco3)n2n1	-9	?
O=C(CCc1cc2ccccc2[nH]c1=O)NCCCN1CCCC1=O	3	i
COc1cc(F)ccc1-c1ccnc2nc(-c3cccs3)nn12	-1	?
Cc1cnc(C(=O)Oc2cccc(Cl)c2)cn1	/	i
O=C1CC(c2noc(-c3ccccc3)n2)CN1c1ccc(Cl)cc1 (configuration not stated)	-2	i
O=C(c1ccccc1)N1CCC2(CC1)C(=O)Nc1ccccc12	-13	i
Cn1ccc2c(C(=O)NCCc3cnc[nH]3)nc(-c3cccnc3)cc21	-16	i
SMILES	IP6K1 inhibitor	KDM5B inhibitor
COc1ccccc1-c1cccc(C(=O)N2CCN(C(=O)c3ccc(Cl)cc3)CC2)c1	9	/
COc1ccc(CNC(=O)C2CCCCN2Cc2ccc(-c3cc(F)ccc3OC)cc2)cc1 (configuration not stated)	-5	/
O=C(NCCO)c1cc2ccccc2[nH]1	/	i
O=C(NCCCc1ccccc1)c1ccc2nccn2c1	-5	35µM*
COC[C@@H]1CN(C(=O)CN2CCOCC2)C[C@H]1c1ccncc1	-5	i
Clc1cccc(Nc2cnc3ccc(N4CCOCC4)nn23)c1	-19	32µM*
Cc1cccc(CN2CCCC3(CCN(c4nc5ccccc5o4)C3)C2=O)c1 (configuration not stated)	8	i
Cc1oc(-c2ccccc2)nc1CC(=O)NCCc1cccc(F)c1	/	i
O=C(/C=C/c1ccccc1F)N1CCN(c2ccccn2)CC1	/	i
O=c1c2nc(OCc3ccccc3)ccc2ncn1Cc1ccccn1	-3	i
COc1ccc(CNC(=O)c2cc(NC(C)=O)cc3nc(C)ccc23)c(OC)c1	6	?
Cn1ccc2c(C(=O)NCc3cccnc3)nc(-c3cccnc3)cc21	20	i
CC(=O)N1Cc2ccccc2OC2(CCN(C(=O)c3ccnc(N)c3)CC2)C1	-6	79µM*
CN(C)c1ccc(-c2nc(C3CC(=O)N(c4ccc(Cl)cc4)C3)no2)cc1 (configuration not stated)	0	4µM*
Cn1cc2c3c(cccc31)CN(C(=O)Cc1ccccc1F)CC2	31	28µM*
Cc1cn2nc(C(=O)NC3CCCCCC3)cc2c(N2CCCC2)n1	10	6.3µM*
CCCc1noc(-c2cccn3c(CNC(=O)C4CCCCC4)nnc23)n1	6	?
O=C(Nc1ccc(F)c(F)c1)c1ccc(Cn2ccn3nc4c(c3c2=O)CCCC4)cc1	-1	25µM*
Cc1cnc(CC2CCCN(S(=O)(=O)c3cccs3)C2)n1C(C)C (configuration not stated)	18	/
N#Cc1cccc(-c2cn3c(n2)N(C(=O)c2cccnc2)CCC3)c1	10	35µM*
COc1cccc(-c2ccc3c(n2)CN(CC(=O)N2CCCC2)C(=O)CO3)c1	3	?
CS(=O)(=O)c1ccc(Cl)c(NC(=O)CCCc2cccs2)c1	/	i
CC(=O)NC1(C)CCN(Cc2cccc(-c3cccc4ncccc34)c2)C1 (configuration not stated)	-3	40µM*
CNC(=O)c1cccc(-c2cnc(Nc3ccc(F)c(Cl)c3)c3c2CCO3)c1	-18	35µM*
O=C1CC2(CCN(C(=O)C3CCc4ccccc43)CC2)CN1Cc1ccccc1 (configuration not stated)	10	i
SMILES	IP6K1 inhibitor	KDM5B inhibitor
COc1ccccc1-c1ccc(CN2CCC(NC(=O)c3ccc(C(F)(F)F)cc3)C2)cc1 (configuration not stated)	28	/
O=C(C1CCN(c2nccc(Nc3ccccc3Cl)n2)CC1)N1CCCCC1	18	/
CCNC(=O)NCC1Cn2cccc2CN1C (configuration not stated)	-2	22µM*
COc1cc2nc(-c3cc4c(c(OC)c3)OCCNC4)cc(C)c2cc1OC	3	32µM*
CN(CCc1ccncc1)C(=O)CCc1ccnc(N2CCCC2)c1	-6	?
CCc1noc(-c2ccn3c(CNC(=O)Cc4cccc(OC)c4)nnc3c2)n1	12	22µM*
Cc1c(C(=O)O)oc2c1-c1nn(Cc3ccc(Cl)cc3)cc1CC2	-19	?
CC(C)(C)C(O)CN1CCC(=O)N(Cc2ccccc2)Cc2sccc21 (configuration not stated)	-6	/
Fc1cc(COc2ccc(-c3nnco3)cc2)c2ncccc2c1	/	i
O=C(CCc1cn2ccccc2n1)N[C@H]1[C@@H]2CCO[C@@H]2[C@@H]1C1CCCC1	3	28µM*
CSc1ccc(-c2cccc(CN3CCC(N[S+](C)(=O)[O-])CC3)c2)cc1	5	/
CCCCCCCCNC(=O)/C(C#N)=C\C=C\c1ccccc1	/	i
